Test results: PubChem BioAssay (Tox21)
Values without a mark were called inactive. Inconclusive results are not listed. Where a call stands in place of a potency, no number is given. The source made the active and inactive calls. Unless noted, calls come from the whole dose curve; as a rule, active = well fitted curve in the direction sought with a large enough effect in the repeat runs; inconclusive = weak or mixed curves; inactive = no such curve, though single readings can be large; an effect the other way counts as inactive or inconclusive.

Key:
[1] = target: Thyrotropin receptor (Homo sapiens) (UniProt P16473); assay: qHTS assay to identify small molecule agonists of the thyroid stimulating hormone receptor (TSHR) signaling pathway (AID 1224843; calls by dose curve; note: nearly all actives have a fitted effect of over 45% in size; note: potency is the fitted concentration of half-maximal effect)
Outline: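 Using 15 concentrations per compound in triplicate, cAMP production was monitored in TSHR-HEK293 cells after 30 min compound incubation at RT; HTRF reagents followed, with fluorescence intensity recorded after 1 h.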

[2] = qHTS assay to identify small molecule agonists of the hypoxia (HIF-1) signaling pathway - cell viability counter screen (AID 1224844; calls by dose curve; note: nearly all actives have a fitted effect of over 50% in size)
Outline: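 CellTiter-Glo luminescence read-out, 30 min RT, taken in the same wells as the beta-lactamase HRE reporter assay; HRE-bla ME-180 cells, 0.5% dialyzed FBS, 17 hr compound treatment at 37C, 5% CO2.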

[3] = qHTS assay to identify small molecule agonists of H2AX (AID 1224845; active = well fitted activation curve with a large enough effect in the signal ratio in the repeat runs, not every such curve was filed as active; the % refers to the signal ratio)
Outline: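 Wild-type CHO-K1 cells plated overnight, then exposed 3 hr at 37C to compounds at 15 concentrations (0.76% DMSO). Lysed, then HTRF anti-pH2AX(S139)-cryptate/anti-H2AX-d2 detection after 24 hr at room temperature; emissions 665 and 620 nm.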

[4] = qHTS assay to identify small molecule agonists of the hypoxia (HIF-1) signaling pathway (AID 1224846; active = well fitted activation curve with a large enough effect in the signal ratio in the repeat runs, not every such curve was filed as active; the % refers to the signal ratio)
Outline: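 Beta-lactamase FRET read-out (CCF4-AM substrate) from ME-180 cells carrying an HRE-driven bla reporter, after 17 hrs compound exposure at 37C/5% CO2. Cells were seeded at 2,000 per well in 0.5% dialyzed FBS medium and preincubated 5 hrs.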

[5] = qHTS assay to identify small molecule agonists of H2AX - cell viability counter screen (AID 1224847; calls by dose curve; note: top concentration of the series differs between compounds; nearly all actives have a fitted effect of over 30% in size)
Outline: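 Counter-screen for viability: CellTiter-Glo ATP luminescence read after 3 h compound treatment (15-point titration, 0.76% DMSO final) of CHO-K1 cells at 37C, with 30 min room-temperature reagent incubation.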

[6] = qHTS RealTime-Glo MT Cell Viability Assay in HepG2 cells - 24 hour (AID 1224867); note: nearly all actives have a fitted effect of over 50% in size
Outline: (§1)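 Compound treatment began 5 h after plating HepG2 cells (600/well) with NanoLuc luciferase and prosubstrate. Plates stayed at 37 C for 40 h; luminescence was captured at six time points, 0 h through 40 h.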

[7] = qHTS RealTime-Glo MT Cell Viability Assay in HEK293 cells - 32 hour (AID 1224868); note: top concentration of the series differs between compounds; nearly all actives have a fitted effect of over 50% in size
Outline: (§2)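 Quantitative high-throughput screen of the Tox21 10K library in HEK293: cells and RealTime-Glo reagents plated together, compound added at 5 h, luminescence monitored through 40 h at 37 C.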

[8] = A CellTox Green Cytotoxicity Assay to monitor cytotoxicity in HEK293 cells - 0 hour (AID 1224869); note: nearly all actives have a fitted effect of over 50% in size
Outline: (§3)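 Read-out: fluorescence of a cell-impermeant cyanine dye staining DNA of dead cells, proportional to cytotoxicity. HEK293, 600 cells/well with reagent, compound (23 nL DMSO) added after 5 h; reads at 0, 8, 16, 24, 32, 40 h.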

[9] = qHTS RealTime-Glo MT Cell Viability Assay in HepG2 cells - 40 hour (AID 1224870); note: nearly all actives have a fitted effect of over 50% in size
Outline: (§4)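 HepG2 cells mixed with RealTime-Glo MT reagents (NanoLuc plus cell-permeant prosubstrate) were seeded at 600 cells/well, incubated 5 h at 37 C/5% CO2, then pinned with compounds in DMSO; nonlytic luminescence tracked viability during 40 h treatment.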

[10] = A CellTox Green Cytotoxicity Assay to monitor cytotoxicity in HEK293 cells - 40 hour (AID 1224871); note: nearly all actives have a fitted effect of over 45% in size
Outline: as §3

[11] = qHTS RealTime-Glo MT Cell Viability Assay in HEK293 cells - 16 hour (AID 1224872)
Outline: as §2

[12] = qHTS RealTime-Glo MT Cell Viability Assay in HepG2 cells - 8 hour (AID 1224873); note: nearly all actives have a fitted effect of over 55% in size
Outline: as §4

[13] = qHTS RealTime-Glo MT Cell Viability Assay in HEK293 cells - 40 hour (AID 1224874); details: RealTime-Glo luminescence; max response: hits give low values; note: nearly all actives have a fitted effect of over 50% in size
Outline: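 Luminescence readout at each listed time point; HEK293, 600 cells/well, RealTime-Glo MT reagent added with cells; compounds pinned (23 nL in DMSO) after 5 h at 37 C; continuous culture at 37 C.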

[14] = A CellTox Green Cytotoxicity Assay to monitor cytotoxicity in HEK293 cells - 24 hour (AID 1224875); note: series mostly up to about 77 µM; nearly all actives have a fitted effect of over 45% in size
Outline: as §3

[15] = A CellTox Green Cytotoxicity Assay to monitor cytotoxicity in HepG2 cells - 16 hour (AID 1224876); note: nearly all actives have a fitted effect of over 45% in size
Outline: (§5)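 HepG2, 600 cells/well premixed w/ CellTox Green; 5 h settle, 37 C/5% CO2; pintool cpd add (DMSO); 37 C, 40 h; fluorescence read at 0, 8, 16, 24, 32, 40 h.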

[16] = qHTS RealTime-Glo MT Cell Viability Assay in HepG2 cells - 32 hour (AID 1224877); note: nearly all actives have a fitted effect of over 55% in size
Outline: as §1

[17] = A CellTox Green Cytotoxicity Assay to monitor cytotoxicity in HepG2 cells - 24 hour (AID 1224878); note: nearly all actives have a fitted effect of over 45% in size
Outline: as §5

[18] = A CellTox Green Cytotoxicity Assay to monitor cytotoxicity in HepG2 cells - 40 hour (AID 1224879); note: nearly all actives have a fitted effect of over 40% in size
Outline: as §5

Thyrotropin receptor (Homo sapiens), sequence (P16473 whole entry, looked up): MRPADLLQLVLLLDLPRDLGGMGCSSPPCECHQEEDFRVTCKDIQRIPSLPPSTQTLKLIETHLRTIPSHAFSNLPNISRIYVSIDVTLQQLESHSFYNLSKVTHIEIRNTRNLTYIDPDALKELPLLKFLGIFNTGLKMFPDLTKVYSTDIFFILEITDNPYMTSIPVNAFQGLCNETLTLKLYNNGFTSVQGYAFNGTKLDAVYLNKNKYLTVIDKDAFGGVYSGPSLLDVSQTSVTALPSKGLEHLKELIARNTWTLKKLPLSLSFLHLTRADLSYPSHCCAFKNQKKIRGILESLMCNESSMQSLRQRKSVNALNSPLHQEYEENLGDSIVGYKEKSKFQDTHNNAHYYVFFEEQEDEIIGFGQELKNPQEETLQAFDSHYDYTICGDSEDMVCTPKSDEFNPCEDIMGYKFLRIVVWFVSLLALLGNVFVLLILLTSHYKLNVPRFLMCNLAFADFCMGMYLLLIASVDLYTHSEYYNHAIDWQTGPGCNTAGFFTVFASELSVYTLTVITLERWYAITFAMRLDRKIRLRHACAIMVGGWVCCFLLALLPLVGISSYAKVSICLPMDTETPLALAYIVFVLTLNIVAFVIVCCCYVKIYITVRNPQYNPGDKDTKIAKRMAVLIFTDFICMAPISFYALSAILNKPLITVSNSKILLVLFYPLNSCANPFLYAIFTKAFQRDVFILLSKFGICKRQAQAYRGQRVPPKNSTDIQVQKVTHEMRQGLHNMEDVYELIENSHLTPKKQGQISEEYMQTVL

Compound: CCC(CO)(CO)CO
- Potency [1]: inactive
- Potency [2]: inactive
- Potency [3]: inactive
- outcome [4]: inactive
- Potency [5]: inactive
- Potency [6]: inactive
- Potency [7]: inactive
- Potency [8]: inactive
- Potency [9]: inactive
- Potency [10]: inactive
- Potency [11]: inactive
- Potency [12]: inactive
- max response [13]: 5.95%
- Potency [14]: inactive
- Potency [15]: inactive
- Potency [16]: inactive
- Potency [17]: inactive
- Potency [18]: inactive

Compound: CCCCC[C@H](O)/C=C/[C@H]1[C@H](O)CC(=O)[C@@H]1C/C=C\CCCC(=O)O
- Potency [1]: 26.6 nM (active)
- Potency [2]: inactive
- Potency [3]: inactive
- outcome [4]: inactive
- Potency [5]: inactive
- Potency [6]: inactive
- Potency [7]: inactive
- Potency [8]: inactive
- Potency [9]: inactive
- Potency [10]: inactive
- Potency [11]: inactive
- Potency [12]: inactive
- max response [13]: 19.7%
- Potency [14]: inactive
- Potency [15]: inactive
- Potency [16]: inactive
- Potency [17]: inactive
- Potency [18]: inactive

Compound: CC1=CC[C@@H]2C[C@H]1C2(C)C
- activation [1]: 21.3% [at 19 µM]
- activity change, negative = cytotoxicity [2]: 7.49% [at 15.8 µM]
- activation (H2AX phosphorylation) [3]: 1.37% [at 31.6 µM]
- activation [4]: -1.3% [at 15.8 µM]
- activity change, negative = cytotoxicity [5]: 0.589% [at 31.6 µM]
- activity change, negative = cytotoxicity [6]: 0.892% [at 15.8 µM]
- activity change, negative = cytotoxic [7]: 2.23% [at 15.8 µM]
- cytotoxicity [8]: 0.458% [at 15.8 µM]
- cytotoxicity increase [10]: 2.52% [at 15.8 µM]
- activity change, negative = cytotoxicity [11]: 8.54% [at 15.8 µM]
- viability change, negative = cytotoxic [12]: 0.867% [at 15.8 µM]
- max response [13]: 1.39%
- activity change [14]: 2.23% [at 15.8 µM, hits give high values]
- cytotoxicity increase [15]: -4.53% [at 15.8 µM]
- activity change, negative = cytotoxic [16]: 2.7% [at 15.8 µM]
- cytotoxicity [17]: -4.03% [at 15.8 µM]
- cytotoxicity increase [18]: -3.58% [at 15.8 µM]

Compound: NC(=O)c1ccccc1[N+](=O)[O-]
- Potency [1]: inactive
- Potency [2]: inactive
- Potency [3]: inactive
- outcome [4]: inactive
- Potency [5]: inactive
- Potency [6]: inactive
- Potency [7]: inactive
- Potency [9]: inactive
- Potency [10]: inactive
- Potency [11]: inactive
- Potency [12]: inactive
- max response [13]: 13.7%
- Potency [14]: inactive
- Potency [15]: inactive
- Potency [16]: inactive
- Potency [17]: inactive
- Potency [18]: inactive

Compound: CC(C)(C)C(O)/C=C/c1ccc2c(c1)OCO2 (stereo not drawn)
- Potency [1]: inactive
- Potency [2]: inactive
- Potency [3]: inactive
- outcome [4]: inactive
- Potency [5]: inactive
- Potency [6]: inactive
- Potency [7]: inactive
- Potency [8]: inactive
- Potency [9]: inactive
- Potency [11]: inactive
- Potency [12]: inactive
- max response [13]: 1.57%
- Potency [14]: inactive
- Potency [16]: inactive
- Potency [17]: inactive

Compound: Cc1ccc(Cl)cc1N
- Potency [1]: inactive
- Potency [2]: inactive
- Potency [3]: inactive
- outcome [4]: inactive
- Potency [5]: inactive
- Potency [6]: inactive
- Potency [7]: inactive
- Potency [9]: inactive
- Potency [10]: inactive
- Potency [11]: inactive
- Potency [12]: inactive
- max response [13]: 4.39%
- Potency [15]: inactive
- Potency [16]: inactive
- Potency [17]: inactive
- Potency [18]: inactive

Compound: Nc1nc(-c2ccc([N+](=O)[O-])cc2)cs1
- Potency [1]: inactive
- Potency [2]: inactive
- Potency [3]: inactive
- outcome [4]: inactive
- Potency [5]: inactive
- Potency [6]: inactive
- Potency [7]: inactive
- Potency [8]: inactive
- Potency [9]: inactive
- Potency [10]: inactive
- Potency [11]: inactive
- Potency [12]: inactive
- max response [13]: -14.1%
- Potency [14]: inactive
- Potency [16]: inactive
- Potency [17]: inactive
- Potency [18]: inactive
